Measurements from PubChem BioAssay AID1159580 (chemical genetic matrix, 2015).
Hit rate of the full screen: of about 5,500 compounds, about 2,000 (36%) were called active. Not shown: some 18% with an inconclusive outcome. Cut-off read from the data, not from the text of the source: active = normalized growth mostly below about 0.91 (no sharp cut-off); inconclusive = no clear call, values can overlap the other calls; inactive = mostly above about 0.92. Some of the results follow.

Assay: chemical genetic growth profiling, strain panel (AID 1159580);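 note: tested at 20 µM; growth read once vehicle control cultures reached saturation at 30 °C; 1 = growth at the plate median or of vehicle wells; lower values mean less growth of the strain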
Details: growth OD

Measured: normalized growth

COC(=O)[C@]1(C)CC[C@]2(C)CC[C@]3(C)C4=CC=C5C(=CC(=O)C(O)=C5C)[C@]4(C)CC[C@@]3(C)[C@@H]2C1
inactive: S. cerevisiae deletion strains, locus YKL009W, strain mrt4, stronger effect = lower value 1.06 | S. cerevisiae deletion strains, locus YKL068W, stronger effect = lower value 0.961 | S. cerevisiae deletion strains, locus YKL085W, strain MDH1 (second series), stronger effect = lower value 1.01 | S. cerevisiae deletion strains, locus YKL085W, strain MDH1, stronger effect = lower value 1.01 | S. cerevisiae deletion strains, locus YKR026C, strain gcn3, stronger effect = lower value 0.941 | S. cerevisiae deletion strains, locus YKR091W, strain srl3, stronger effect = lower value 0.995 | S. cerevisiae deletion strains, locus YLL041C, strain sdh2, stronger effect = lower value 0.929 | S. cerevisiae deletion strains, locus YLR102C, strain apc9, stronger effect = lower value 0.983 | S. cerevisiae deletion strains, locus YLR371W, strain rom2, stronger effect = lower value 0.948 | S. cerevisiae deletion strains, locus YLR384C, strain iki3, stronger effect = lower value 0.96 | S. cerevisiae deletion strains, locus YML124C, strain tub3, stronger effect = lower value 0.956 | S. cerevisiae deletion strains, locus YMR078C, strain ctf18, stronger effect = lower value 0.934 | S. cerevisiae deletion strains, locus YMR307W, strain GAS1, stronger effect = lower value 0.65 | S. cerevisiae deletion strains, locus YNL250W, strain rad50, stronger effect = lower value 0.934 | S. cerevisiae deletion strains, locus YNL298W, strain CLA4, stronger effect = lower value 0.957 | S. cerevisiae deletion strains, locus YNL322C, strain KRE1 (second series), stronger effect = lower value 0.978 | S. cerevisiae deletion strains, locus YOL012C, strain htz1 0.412 | S. cerevisiae deletion strains, locus YOR001W, strain rrp6, stronger effect = lower value 0.918 | S. cerevisiae deletion strains, locus YOR136W, strain idh2, stronger effect = lower value 0.961 | S. cerevisiae deletion strains, locus YOR316C, strain cot1, stronger effect = lower value 0.962 | S. cerevisiae deletion strains, locus YPL106C, strain sse1, stronger effect = lower value 0.854 | S. cerevisiae deletion strains, locus YPR119W, strain clb2, stronger effect = lower value 0.957 | S. cerevisiae deletion strains, locus YPR141C, strain kar3, stronger effect = lower value 0.943
active: S. cerevisiae deletion strains, locus YJR043C, strain POL32, stronger effect = lower value 0.646 | S. cerevisiae deletion strains, locus YJR075W, strain HOC1, stronger effect = lower value 0.794 | S. cerevisiae deletion strains, locus YKL160W, strain elf1, stronger effect = lower value 0.702 | S. cerevisiae deletion strains, locus YKL190W, strain CNB1, stronger effect = lower value 0.712 | S. cerevisiae deletion strains, locus YKR001C, strain vps1, stronger effect = lower value 0.793 | S. cerevisiae deletion strains, locus YLL001W, strain dnm1, stronger effect = lower value 0.729 | S. cerevisiae deletion strains, locus YLL026W, stronger effect = lower value 0.887 | S. cerevisiae deletion strains, locus YLR027C, strain aat2, stronger effect = lower value 0.719 | S. cerevisiae deletion strains, locus YLR039C, strain RIC1, stronger effect = lower value 0.406 | S. cerevisiae deletion strains, locus YLR058C, strain SHM2, stronger effect = lower value 0.615 | S. cerevisiae deletion strains, locus YLR221C, strain rsa3, stronger effect = lower value 0.752 | S. cerevisiae deletion strains, locus YLR258W, strain gsy2, stronger effect = lower value 0.802 | S. cerevisiae deletion strains, locus YLR262C, strain YPT6 (second series), stronger effect = lower value 0.394 | S. cerevisiae deletion strains, locus YLR262C, strain YPT6, stronger effect = lower value 0.45 | S. cerevisiae deletion strains, locus YLR268W, strain sec22, stronger effect = lower value 0.832 | S. cerevisiae deletion strains, locus YLR320W, strain mms22, stronger effect = lower value 0.495 | S. cerevisiae deletion strains, locus YLR330W, strain CHS5, stronger effect = lower value 0.64 | S. cerevisiae deletion strains, locus YLR342W, strain FKS1 (second series), stronger effect = lower value 0.71 | S. cerevisiae deletion strains, locus YLR342W, strain FKS1, stronger effect = lower value 0.59 | S. cerevisiae deletion strains, locus YLR357W, strain rsc2, stronger effect = lower value 0.824 | S. cerevisiae deletion strains, locus YLR370C, strain arc18, stronger effect = lower value 0.797 | S. cerevisiae deletion strains, locus YLR418C, strain cdc73, stronger effect = lower value 0.383 | S. cerevisiae deletion strains, locus YML016C, strain PPZ1, stronger effect = lower value 0.781 | S. cerevisiae deletion strains, locus YML032C, strain rad52, stronger effect = lower value 0.873 | S. cerevisiae deletion strains, locus YML120C, strain ndi1, stronger effect = lower value 0.819 | S. cerevisiae deletion strains, locus YMR058W, strain fet3, stronger effect = lower value 0.115 | S. cerevisiae deletion strains, locus YMR125W, strain sto1, stronger effect = lower value 0.812 | S. cerevisiae deletion strains, locus YMR205C, strain PFK2, stronger effect = lower value 0.56 | S. cerevisiae deletion strains, locus YMR223W, strain ubp8, stronger effect = lower value 0.85 | S. cerevisiae deletion strains, locus YMR231W, strain pep5, stronger effect = lower value 0.863 | S. cerevisiae deletion strains, locus YMR263W, strain SAP30, stronger effect = lower value 0.803 | S. cerevisiae deletion strains, locus YNL067W, strain RPL9B, stronger effect = lower value 0.803 | S. cerevisiae deletion strains, locus YNL071W, strain lat1, stronger effect = lower value 0.347 | S. cerevisiae deletion strains, locus YNL128W, strain TEP1, stronger effect = lower value 0.548 | S. cerevisiae deletion strains, locus YNL209W, strain ssb2, stronger effect = lower value 0.454 | S. cerevisiae deletion strains, locus YNL233W, strain BNI4, stronger effect = lower value 0.811 | S. cerevisiae deletion strains, locus YNL248C, strain rpa49, stronger effect = lower value 0.887 | S. cerevisiae deletion strains, locus YNL271C, strain bni1, stronger effect = lower value 0.894 | S. cerevisiae deletion strains, locus YNL307C, strain MCK1, stronger effect = lower value 0.754 | S. cerevisiae deletion strains, locus YNL322C, strain KRE1, stronger effect = lower value 0.772 | S. cerevisiae deletion strains, locus YNR049C, strain mso1, stronger effect = lower value 0.878 | S. cerevisiae deletion strains, locus YNR052C, strain pop2, stronger effect = lower value 0.888 | S. cerevisiae deletion strains, locus YOL006C, strain TOP1, stronger effect = lower value 0.317 | S. cerevisiae deletion strains, locus YOL147C, strain pex11, stronger effect = lower value 0.91 | S. cerevisiae deletion strains, locus YOR061W, strain CKA2, stronger effect = lower value 0.744 | S. cerevisiae deletion strains, locus YOR069W, strain VPS5, stronger effect = lower value 0.836 | S. cerevisiae deletion strains, locus YOR070C, strain gyp1, stronger effect = lower value 0.678 | S. cerevisiae deletion strains, locus YOR080W, strain dia2, stronger effect = lower value 0.757 | S. cerevisiae deletion strains, locus YOR083W, strain WHI5, stronger effect = lower value 0.757 | S. cerevisiae deletion strains, locus YOR106W, strain vam3, stronger effect = lower value 0.574 | S. cerevisiae deletion strains, locus YOR144C, strain elg1, stronger effect = lower value 0.908 | S. cerevisiae deletion strains, locus YOR184W, strain ser1, stronger effect = lower value 0.645 | S. cerevisiae deletion strains, locus YOR265W, strain rbl2, stronger effect = lower value 0.747 | S. cerevisiae deletion strains, locus YOR270C, strain vph1, stronger effect = lower value 0.472 | S. cerevisiae deletion strains, locus YOR290C, strain snf2, stronger effect = lower value 0.515 | S. cerevisiae deletion strains, locus YPL051W, strain arl3, stronger effect = lower value 0.448 | S. cerevisiae deletion strains, locus YPL078C, strain atp4, stronger effect = lower value 0.65 | S. cerevisiae deletion strains, locus YPL240C, strain hsp82, stronger effect = lower value 0.81 | S. cerevisiae deletion strains, locus YPL241C, strain CIN2, stronger effect = lower value 0.898 | S. cerevisiae deletion strains, locus YPR163C, strain tif3, stronger effect = lower value 0.888 | S. cerevisiae deletion strains, locus YPR167C, strain met16, stronger effect = lower value 0.917 | S. cerevisiae deletion strains, strain wtn01, stronger effect = lower value 0.894 | S. cerevisiae strains, strain wild type, stronger effect = lower value 0.572
